# Data reported in ChEMBL document CHEMBL3988442, “University of Dundee, Small-Polar-MMV Screening Library” (2021).
# Screen size: about 67,000 compounds; about 300 (0.45%) showed an effect of 50% or more. The list comes from a sample in which strong results are over-represented; it also holds similar structures and randomly drawn compounds.
# Biological target: Polyketide synthase Pks13 (Mycobacterium tuberculosis (strain ATCC 25618 / H37Rv)) (UniProt I6X8D2)
# Experiment: Mycobacterium tuberculosis Polyketide synthase 13 Thioesterase (PKS13)
# Assay type: functional
# Set-up: scale not given: in the data most compounds retested in dose-response had high values
# Conditions: 30 µM
# Polyketide synthase Pks13 (Mycobacterium tuberculosis (strain ATCC 25618 / H37Rv)), sequence (I6X8D2 whole entry): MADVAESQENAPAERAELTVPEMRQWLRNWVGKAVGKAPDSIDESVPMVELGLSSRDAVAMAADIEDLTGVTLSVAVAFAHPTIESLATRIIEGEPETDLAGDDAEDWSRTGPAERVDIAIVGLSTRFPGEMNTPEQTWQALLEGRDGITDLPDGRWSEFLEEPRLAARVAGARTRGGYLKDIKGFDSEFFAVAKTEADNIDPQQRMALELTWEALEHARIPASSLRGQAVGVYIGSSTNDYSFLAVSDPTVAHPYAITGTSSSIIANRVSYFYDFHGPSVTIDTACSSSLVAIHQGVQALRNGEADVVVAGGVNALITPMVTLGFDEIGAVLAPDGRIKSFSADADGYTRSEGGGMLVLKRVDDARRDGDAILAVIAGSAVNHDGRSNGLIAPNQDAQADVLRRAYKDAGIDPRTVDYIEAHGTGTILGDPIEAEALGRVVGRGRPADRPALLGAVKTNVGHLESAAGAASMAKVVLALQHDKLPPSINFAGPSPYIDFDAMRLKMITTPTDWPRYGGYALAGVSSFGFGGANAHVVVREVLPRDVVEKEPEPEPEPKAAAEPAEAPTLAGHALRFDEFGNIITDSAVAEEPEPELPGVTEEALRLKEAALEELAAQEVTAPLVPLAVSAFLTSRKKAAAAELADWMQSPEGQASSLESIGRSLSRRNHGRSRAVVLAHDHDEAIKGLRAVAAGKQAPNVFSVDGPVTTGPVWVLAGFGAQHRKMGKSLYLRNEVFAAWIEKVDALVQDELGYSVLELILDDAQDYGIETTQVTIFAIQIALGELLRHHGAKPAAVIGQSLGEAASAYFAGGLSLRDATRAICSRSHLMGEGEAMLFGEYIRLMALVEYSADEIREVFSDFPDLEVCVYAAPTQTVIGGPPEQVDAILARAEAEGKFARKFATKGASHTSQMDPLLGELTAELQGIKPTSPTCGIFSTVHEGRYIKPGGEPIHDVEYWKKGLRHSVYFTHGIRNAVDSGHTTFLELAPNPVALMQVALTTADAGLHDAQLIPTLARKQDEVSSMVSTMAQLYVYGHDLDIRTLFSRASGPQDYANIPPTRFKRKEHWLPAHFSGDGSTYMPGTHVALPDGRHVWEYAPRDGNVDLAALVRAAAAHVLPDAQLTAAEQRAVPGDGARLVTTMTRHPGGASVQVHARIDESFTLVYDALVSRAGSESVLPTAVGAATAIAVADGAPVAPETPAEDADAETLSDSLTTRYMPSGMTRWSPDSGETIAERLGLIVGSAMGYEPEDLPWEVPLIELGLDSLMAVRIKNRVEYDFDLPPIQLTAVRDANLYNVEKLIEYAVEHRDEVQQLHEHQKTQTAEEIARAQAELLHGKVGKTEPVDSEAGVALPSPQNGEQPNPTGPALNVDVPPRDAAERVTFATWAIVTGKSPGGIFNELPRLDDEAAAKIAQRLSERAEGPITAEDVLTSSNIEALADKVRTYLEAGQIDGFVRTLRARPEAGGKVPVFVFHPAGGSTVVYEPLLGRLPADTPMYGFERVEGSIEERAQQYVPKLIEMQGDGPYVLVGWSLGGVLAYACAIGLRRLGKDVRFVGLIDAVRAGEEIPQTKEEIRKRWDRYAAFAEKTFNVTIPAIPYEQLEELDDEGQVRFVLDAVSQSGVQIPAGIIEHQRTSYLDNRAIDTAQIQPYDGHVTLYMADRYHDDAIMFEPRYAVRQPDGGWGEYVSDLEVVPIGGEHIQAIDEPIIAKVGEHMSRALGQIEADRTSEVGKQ
row,SMILES,Percent Effect [%]
1,CCC(CC)CN1C[C@@H]2OCCN(Cc3cnn(C)c3)[C@@H]2C1,-3.42
2,CO[C@H]1CCN(S(=O)(=O)N(C)C)[C@@H]2CN(Cc3cccnc3)C[C@H]12,12.3
3,N#Cc1ccc(C(=O)O)nc1/C=C/c1cccc(Cl)c1,51.4
4,CN1CCN(C(=O)N2C[C@H]3CC[C@@H]2CN(Cc2ccccc2)C3)CC1,7.3
5,CC(=O)N1CCCC(c2ccc(Br)cn2)C1 (centres undefined),-6.19
6,C1CC(N2C[C@@H]3COC[C@]3(COCC3CCOCC3)C2)C1,-9.77
7,O=S1(=O)C[C@@H]2[C@H](C1)N(Cc1cc(Cl)cc(Cl)c1)CCN2CC1CC1,-18.6
8,CCc1nccn1CC(=O)N1C[C@H]2CC[C@@H]1CN(C(=O)N(C)C)C2,-13.8
9,COc1ccccc1CN1C(=O)O[C@@H]2CN(c3ccccn3)C[C@@H]21,4.73
10,CNC(=O)c1cc2c(nc1NCC(C)C)CCN(C)CC2,49.9
11,O=C(NCc1cccc(F)c1)N1CCc2ncnc(NC3CC3)c2CC1,-9.48
12,Cc1cc(F)ccc1C(=O)N1C[C@@H]2COC[C@]2(CN(C)C)C1,-28.5
13,O=C(CC1CCCC1)N1C[C@H](OCc2ccncc2)[C@H]2OCCC[C@H]21,-0.106
14,CN1C[C@@H]2CN(C(=O)NCc3ccccc3)CCC[C@]2(C(=O)O)C1,-22.8
15,N#Cc1nccnc1N1CCC(CSc2ccccc2)C1 (centres undefined),53.9
16,Cc1cnc(N2C[C@@H]3[C@@H](C2)OCC(=O)N3CCN(C)C)nc1,3.47
17,O=C(Cc1cccc(F)c1)N1CCN2C[C@H](Oc3cncnc3)C[C@H]2C1,-1.46
18,O=C1CC(c2ccc(F)c(F)c2)c2snc(C(=O)O)c2N1 (centres undefined),68.8
19,NC(=O)CSc1nccc(-c2ccc3c(c2)OCO3)n1,59.5
20,CC1CCc2nc(O)c(C(=O)NCCCN3CCN(C)CC3)cc2C1 (centres undefined),82.6
21,COC[C@@]12CCO[C@@H]1CCN(C(=O)COc1ccccc1OC)C2,-28.6
22,Cn1ccnc1CN1CCN2C[C@H](Oc3cccc(F)c3)C[C@H]2C1,23.6

row,SMILES,Percent Effect [%]
1,Cc1noc([C@]23COC[C@H]2CN(C(=O)COC2CCCC2)C3)n1,-5.31
2,CCCn1ncc(C(=O)N2CCCC(OCc3ccccn3)C2)c1C (centres undefined),-15.6
3,O=C(O)C1c2nc[nH]c2CCN1Cc1ccccc1-c1ccccc1 (centres undefined),62.3
4,O=C(NCc1ccccn1)[C@H]1COC[C@H]2CN(C3CCCC3)C[C@H]21,-25.1
5,CC(O)CN1CCC(CNCc2ccc(C(N)=O)cc2)CC1 (centres undefined),-12.3
6,CC1=CC[C@@H]2CN(C(=O)c3ccc(-c4cc[nH]n4)cc3)C[C@@H]2C1,-21.5
7,O=C(c1cc(F)cc(F)c1)N1C[C@H]2CNC[C@H]2C1,-29.4
8,COc1ccc2c(c1)c(-c1nc(C)ncc1CN)cn2C,-1.61
9,CS(=O)(=O)N1CCN2C(=O)N(C3CCCCC3)C[C@H]2C1,3.48
10,CC(NC(=O)Nc1cccnc1N1CCCC1)c1ccncc1 (centres undefined),0.204
11,C[C@H]1C[C@@H]2CCN(C(=O)c3cccn3C)C[C@H]2O1,-23.4
12,N#Cc1cc2c(=O)n(CC(O)C(F)(F)F)ccc2[nH]c1=O (centres undefined),-25.1
13,COc1ccc2nc(C3CC3)cc(C(=O)NCc3noc(C)n3)c2c1,83.5
14,CCc1cnc(N2C[C@H]3C[C@H](C(=O)N(C)C)[C@@H](C2)O3)nc1,-7.42
15,O=C(NC1CC1)[C@@H]1C[C@@H]2CCN(Cc3ccoc3)C[C@@H]2O1,-9.29
16,CS(=O)(=O)CCSc1n[nH]c(-c2ccc3c(c2)CCC3)n1,1.98
17,Cc1ccc(N2CC[C@H]3OCC[C@@]3(C(=O)NCC3CC3)C2)nn1,-16.8
18,C[C@@H]1C[C@@H]2CCN(Cc3nccs3)C[C@H]2O1,-25.2
19,CN(CC(N)=O)C(=O)c1cnc(-c2ccc(Cl)s2)s1,-171
20,CCCn1ncc(CN2C[C@@H]3CCCN3C[C@@H]2Cc2ccccc2)c1C,21.5
21,COCCN1C(=O)C[C@H]2[C@H]1CCN2Cc1cccc(C#N)c1,-24.2
22,CN1CC2(CCCN(Cc3nnc(-c4ccco4)o3)CC2)OC1=O (centres undefined),62.4

row,SMILES,Percent Effect [%]
1,Cc1noc(C)c1C(=O)N1C[C@H]2CC[C@@H]1CN(c1cnccn1)C2,-13.5
2,CCCOc1ccc(Cl)cc1CNc1ncnc2oc(C)nc12,78.9
3,COCC(=O)NC[C@H]1C[C@@H]2CCN1C[C@@H]2CN1CCc2ccccc2C1,-21.5
4,CCc1nnc(Nc2cccc(C3CCN(C(C)=O)CC3)n2)s1,86.9
5,COc1ccc(C(=O)NC2CCN(c3ncccn3)CC2)cc1F,-18.2
6,O=c1[nH]c2cc3c(cc2cc1CN1CCCC1c1ccccn1)CCC3 (centres undefined),-17.3
7,CC(C)c1cc(N2CCC(N)CC2)n2nccc2n1,61.4
8,CC[C@H](C)[C@H](N)C(=O)Nc1nc(-c2cnc(N(C)C)nc2)cs1,146
9,Cc1ccc(N2C[C@H]3CCC[C@@H](CN(C)C)[C@H]3C2)nn1,-24.5
10,O=C1CC(c2ccccc2)c2sc(C(=O)O)c(-c3ccccc3)c2N1 (centres undefined),-32
11,CCC(CNC(=O)COC)Oc1cccc(F)c1 (centres undefined),60.4
12,Cc1cc(C2CCCCN2C(=O)c2cccn2C)nc2nccn12 (centres undefined),8.03
13,O=C1[C@@H]2CN(Cc3cc4ccccc4o3)C[C@]2(C(=O)O)CN1CC1CC1,-17.7
14,Fc1ccc(CN2CCO[C@H]3[C@H](Oc4ccccn4)CC[C@@H]32)cc1,13.6
15,O=C(c1cnccn1)N1CCN2C[C@H](Oc3cccnc3)C[C@H]2C1,-12.6
16,O=C(NCCCO)C1(N2CCCCC2)Cc2ccccc2C1,-29.6
17,CN1CCC(NC(=O)c2cc(F)cc(Cl)c2O)C1=O (centres undefined),54
18,COCCN1CCCC2(CCN(c3nccnc3N(C)C)C2)C1=O (centres undefined),60.4
19,Cn1cc(CN2C[C@@H]3COC[C@@H](C(=O)N4CCCCO4)[C@@H]3C2)cn1,-30.5
20,CNCCNc1ccc(-c2nc(-c3cccc(OC)c3OC)no2)cn1,-36.1
21,CCC(C)Nc1ccc(-c2nc(-c3cccc(OC)c3OC)no2)cn1 (centres undefined),69.5
22,CC(C)CCC(=O)NC(C)c1nnc2n1CCCCC2 (centres undefined),-2.75

row,SMILES,Percent Effect [%]
1,CN(C)C(=O)CO[C@@H]1CC[C@H]2[C@H]1OCCN2c1ncc(F)cn1,-1.97
2,c1cnc(N2C[C@H]3CCN(Cc4ccncc4)C[C@H]3C2)nc1,-10.9
3,Cc1cccc(CN2C(=O)C[C@H]3[C@@H]2CCN3Cc2ccco2)n1,-23.1
4,Cn1ncc2c1C(COCC1CC1)CN(Cc1cccnc1)C2 (centres undefined),-43.6
5,Fc1cnc(N2CC[C@@H](N3CCOCC3)[C@@H]2Cc2ccccc2)nc1,-4.97
6,Cc1ccc(N2CC[C@@H]3CN(Cc4cc[nH]n4)C[C@@H]3C2)nn1,3.96
7,CCN1C[C@H]2CCN(C(=O)NC3CCCC3)CC[C@H]2S1(=O)=O,-17.8
8,CCc1nnc(CNc2ccc(CC(=O)N3CCSCC3)cc2)o1,5.6
9,O=C1CC(NCc2cnc(N3CCCC3)nc2)CN1c1ccccc1 (centres undefined),65.7
10,Cc1oncc1C(=O)N1C[C@H](OCc2ccccn2)[C@H]2OCCC[C@H]21,-0.48
11,CNC(=O)N1C[C@H]2N(c3ncccn3)CCC[C@@]2(C(=O)NCC2CC2)C1,-22
12,Cn1nccc1CCC(=O)N1CCOC(c2cnccn2)C1 (centres undefined),4.28
13,CC(C)C(=O)N1C[C@H]2CCCN[C@H]2C1,-32.8
14,CN(C)C(=O)c1cn[nH]c1C1(C)CCN(c2ncccn2)CC1,72.9
15,Cc1ccc(S(=O)(=O)n2ccn(C(=O)CC(C)C)c2=O)cc1,10.8
16,COc1ccc(NC(=O)Cn2c(=O)nc(N)c3cc(C)sc32)cc1,-1.59
17,CCC1=N[C@@]2(CC[C@@H]3CN(C(=O)Nc4ccccc4)C[C@@H]32)C(=O)N1C,7.9
18,Cc1nc(C)n(C2CCCN(C(=O)c3cc4ccccc4n3C)C2)n1 (centres undefined),-20.9
19,COc1cccc(-c2noc(-c3ccc(NCC(C)O)nc3)n2)c1OC (centres undefined),30.5
20,COc1ccc(C2Nc3ccccc3NC3=C2C(=O)NC3)cc1OC (centres undefined),-7.87
21,CCCN1CCN(C(=O)c2cc[nH]n2)[C@H]2CS(=O)(=O)C[C@H]21,-8.12
22,CNC(=O)CNC1CC2(CCN(c3ncccn3)CC2)c2ccccc21 (centres undefined),61.9

row,SMILES,Percent Effect [%]
1,CCS(=O)(=O)NCC1CCN(c2cnccn2)CC1,-18.7
2,Cn1ccnc1CN1C[C@H](N2CCOCC2)[C@@H]2OCCC[C@@H]21,-10.5
3,CCN1CC[C@@]2(C(=O)N3CCOCC3)CCN(C(=O)NC)CC[C@@H]12,-31.8
4,CCC(Cn1ccc2[nH]c(=O)c(C#N)cc2c1=O)OC (centres undefined),-9.98
5,CC(C)c1nc2n(n1)CC(NCc1ncc(-c3ccccc3)o1)CC2 (centres undefined),-14.9
6,COCCCN1C(=O)CC[C@H]2CN(Cc3cc4ccccc4o3)CC[C@H]21,-4.88
7,CCS(=O)(=O)N1C[C@H](c2nc(C)no2)C[C@H]2OCC[C@H]21,5.36
8,CC(=O)N1CCC(NC(=O)c2cc(Cl)ccc2-n2cnnn2)CC1,-14.8
9,CC1(C)Cc2ccccc2-c2nc(NCCO)[nH]c(=O)c21,88.1
10,CN1CCCC[C@@H]2[C@H]1[C@@H](c1ccccc1)CCN2C(=O)c1ccncc1,37.2
11,COC(=O)c1sc2cccc(F)c2c1CNC(=O)C1CCOC1 (centres undefined),68.2
12,Cn1cc(CN2C[C@H]3CCN(C(=O)c4cscn4)C[C@H]3C2)cn1,-3.8
13,CN(CC(N)=O)C(=O)c1cc(Cl)c(Cl)n1C,-6.47
14,Cc1cc(N2CCN(C(=O)[C@@H]3C[C@@H]4C=C[C@H]3C4)CC2)cc(C)n1,-10.7
15,Cc1nnc2n1CCN(C(=O)c1cc3cc(F)ccc3[nH]1)C2,-0.338
16,COC(=O)NCC(=O)NCC(C)(C)c1cccc(Br)c1,-17.5
17,CC(=O)NCCNC(=O)c1sc(-c2ccc(Cl)s2)nc1C,33.9
18,O=C(COC[C@H]1CC[C@H]2[C@H](CCN2c2ncccn2)O1)N1CCCC1,-9.39
19,Cc1nn(C)cc1C1=NS(=O)(=O)N(C)C(C(=O)Nc2ccc(Br)cc2)=C1,57.7
20,CN(C)C[C@H]1OC[C@@H]2CCN(C(=O)NCc3cccc(F)c3)C[C@@H]21,-18.3
21,COc1ccc(CN2C[C@@H]3OCC(=O)N(Cc4nccn4C)[C@@H]3C2)cc1,-29.9
